Results as given in PubChem BioAssay (NCI).
About 83,000 compounds went through this panel and 20% of them were active in at least one assay; those are over-represented in the sample as a whole.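 Cell lines were cultured in 96-well plates, exposed to a single compound concentration, and assessed for percent growth 48 hours later.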 Values without a mark were called inactive. Activity calls are given as the source filed them. Rule for the calls: active = growth percent below 10; inactive = the rest.

Experiments:
Experiment in all cases: NCI-60 one-dose screen, 48 h (100 = growth as untreated, 0 = no growth, -100 = all killed)
NCI-H23 lung = conditions: 10 µM unless noted
NCI-H226 lung = conditions: 10 µM unless noted
NCI-H322M lung = conditions: 10 µM unless noted
HOP-62 NSCLC = conditions: 10 µM unless noted
NCI-H460 lung = conditions: 10 µM unless noted
HOP-92 NSCLC = conditions: 10 µM unless noted
NCI-H522 lung = conditions: 10 µM unless noted
A549/ATCC NSCLC = conditions: 10 µM unless noted
786-0 renal = conditions: 10 µM unless noted
COLO 205 colon = conditions: 10 µM unless noted
DU-145 prostate = conditions: 10 µM unless noted
K-562 leukemia = conditions: 10 µM unless noted
MALME-3M melanoma = conditions: 10 µM unless noted
MDA-MB-231 breast = conditions: 10 µM unless noted
RXF 393 renal = conditions: 10 µM unless noted
SF-268 CNS = conditions: 10 µM unless noted
SF-295 CNS = conditions: 10 µM unless noted
SF-539 CNS = conditions: 10 µM unless noted
UACC-257 melanoma = conditions: 10 µM
M14 melanoma = conditions: 10 µM unless noted

SMILES	growth (NCI-H23 lung)	growth (NCI-H226 lung)	growth (NCI-H322M lung)	growth (HOP-62 NSCLC)	growth (NCI-H460 lung)	growth (HOP-92 NSCLC)	growth (NCI-H522 lung)	growth (A549/ATCC NSCLC)	growth (786-0 renal)	growth (COLO 205 colon)	growth (DU-145 prostate)	growth (K-562 leukemia)	growth (MALME-3M melanoma)	growth (MDA-MB-231 breast)	growth (RXF 393 renal)	growth (SF-268 CNS)	growth (SF-295 CNS)	growth (SF-539 CNS)	growth (UACC-257 melanoma)	growth (M14 melanoma)
COc1cc(Cn2c(SCC(=O)Nc3cc(OC)c(OC)c(OC)c3)nc3ccccc3c2=O)cc(OC)c1OC	77.1%	57.7%	82.1%	42.8%	57.8%	39.8%	34%	62.9%	73.6%	109%	94.6%	97.4%	82.8%	58.2%	61.6%	54.7%	85.9%	66.1%	102%	95%
COc1cc(/C=C2\CCCC3=C2NC(C)=NC3c2cc(OC)c(OC)c(OC)c2)cc(OC)c1OC (stereo not given)	33.9%	37.7%	41.1%	22%	-28% (active)	70.7%	51.8%	16.2%	18%	19.2%	4.92% (active)	11.1%	30.2%	13%	22.7%	21.2%	-25% (active)	13.5%	43.8%	-42% (active)
COC(=O)c1cc(-c2cccs2)c(C#N)c(N)c1C#N	96.7%	101%	99.8%	90.3%	104%	94.2%	95.4%	101%	100%	109%	109%	104%	116%	94.3%	108%	99.5%	103%	101%	100%	110%
COc1ccc(NC(=O)c2cc3ccccc3nc2Nc2cc(OC)c(OC)c(OC)c2)cc1	59.6%	54.5%	90.2%	84.1%	50.3%	54.7%	57.2%	50.4%	58%	76.7%	66.3%	50.6%	132%	54.1%	60.5%	66.6%	65.5%	68.3%	83.6%	55.1%
COc1ccc(/C=C2\CCCC3=C2NC(C)=NC3c2ccc(OC)c(OC)c2)cc1OC (stereo not given)	29.1%	-22.4% (active)	47.4%	32.1%	0.649% (active)	30.1%	-7.42% (active)	18%	9.19% (active)	-29.8% (active)	7.29% (active)	5.92% (active)	-0.933% (active)	7.16% (active)	-16.6% (active)	20%	3.05% (active)	17.1%	20.2%	-42.1% (active)
O=S(=O)(O)CCl	97.2%	106%	105%	112%	113%	106%	77.8%	103%	99.1%	113%	109%	94.6%	102%	108%	107%	100%	102%	101%	98.5%	97.1%
NC(CC(N)C(=O)O)C(=O)O (stereo not given)	107%	103%	103%	117%	108%	115%	79.7%	99.4%	105%	115%	115%	91.8%	104%	103%	89.6%	109%	101%	97.9%	95.2%	104%
O=C1N=C(c2c(-c3[nH]c(=O)c4ccc(Br)cc4c3O)c(O)c3ccccc3c2O)C(=O)c2cc(Br)ccc21	-43% (active)	-30.4% (active)	-3.29% (active)	-52.9% (active)	-80.9% (active)	-13.2% (active)	-31.4% (active)	-32.2% (active)	-63.2% (active)	73.1%	-38.2% (active)	14.3%	-74.3% (active)	-8.73% (active)	-76.1% (active)	-41.4% (active)	17.2%	-57.7% (active)	-51.6% (active)	-31.9% (active)
